Only some compounds are listed: those with a hit (about 8% of all), similar ones and a draw of the others.
Lassa entry inh: blocks Lassa virus binding to or entry into cells | Lassa virus pseudotype entry inhibition, cell reporter | Potency, µM (titrated, usually from 37.9 µM), inactives show at the top dose activity change, negative = inhibition, hits mostly inhibitors | 1.2% of 300,000 active | AID 540256; calls by dose curve; tested in HEK293 cells; further: potency means the concentration at half of the fitted maximal effect; on the % scale 0 is the no-effect control and ±100 the full control effect; nearly all actives have a fitted effect of over 50% in size
HCV inhibitor: blocks hepatitis C virus | Potency, µM (titrated, usually from 41.8 µM), for inactives: top-dose activity change, negative = inhibition, most hits filed as inhibitors | 3.4% of 340,000 active | AID 651820 | Huh7.5.1 HCVcc-Cre infection, luciferase reporter, 44 h; active means well fitted inhibition curve with a large enough effect; inconclusive means small, poorly fitted or top-dose-only effect, or another doubt; inactive means no such curve, though single readings can be large or run the other way; further: potency means the concentration at half of the fitted maximal effect; on the % scale 0 is the no-effect control and ±100 the full control effect
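Luciferase read-out (15 sec integration) after a 15 min room-temperature substrate step quantifies HCVcc-Cre infection. Cells, 1,000 per well, had compound added 4 h post-plating, then virus at ~0.5 moi, and were cultured 44 h.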
FMDV inh: antivirals against foot and mouth disease virus; FMDV antiviral cell-based qHTS; Potency, µM (titrated, usually from 57.9 µM), for inactives: at the highest dose activity change, negative = inhibition, usual class: inhibitors; 1.2% of 410,000 active; calls by dose curve; tested in HEK293T cells; further: read-out not given here; potency means the concentration at half of the fitted maximal effect; on the % scale 0 is the no-effect control and ±100 the full control effect; nearly all actives have a fitted effect of over 45% in size
HCMV inh: blocks human cytomegalovirus replication; activity change, negative = inhibition, % at 57.5 µM; AID 1259415; HFF cells, HCMV-luciferase reporter, 72 h; stronger effect = lower value; 4.5% of 410,000 active; in the data active means activity change below about -60%; inconclusive means no clear call, values can overlap the other calls; inactive means above about -39%; further: on the % scale 0 is the no-effect control and ±100 the full control effect
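Screen run at 2 compound doses on HFFs infected with reporter HCMV, MOI 1 PFU/cell. Luciferase activity from cell lysates at 72 h post infection gave inhibition relative to buffer-only and Salinomycin wells.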
Marburg entry inh: blocks Marburg virus binding to or entry into cells; 1.8% of 300,000 active; Marburg virus pseudotyped entry inhibition, cell reporter; Potency, µM (series often up to 37.8 µM), inactives show at the top dose activity change, negative = inhibition, actives largely listed as inhibitors; AID 540276; calls by dose curve; tested in HEK293 cells; further: potency means the concentration at half of the fitted maximal effect; on the % scale 0 is the no-effect control and ±100 the full control effect
SARS PLP yeast: inhibitors of SARS-CoV papain-like protease in yeast; S. cerevisiae expressing SARS-CoV PLpro, growth rescue; Potency, µM (series often up to 32.9 µM), without a hit: at the top dose activity, positive = growth rescue, actives largely listed as activators; 0.19% of 330,000 active; AID 485353; calls by dose curve; further: potency means the concentration at half of the fitted maximal effect; 0% is about no effect; nearly all actives have a fitted effect of over 55% in size
The depositor's hits bear a star; ? = inconclusive; nt = not tested or not shown; + = active, no number; [ ] = dose if it differs, or a comment.

SMILES	Lassa entry inh	HCV inhibitor	FMDV inh	HCMV inh	Marburg entry inh	SARS PLP yeast
C/C(CCN1CCCCc2nc(C)c(C)cc21)=N\OC[C@@H](O)[C@@H]1O[C@@H]2OC(C)(C)O[C@@H]2[C@H]1O	nt	nt	nt	nt	18.5%[14.2 µM]	nt
COc1ccc(C(=O)c2c(C)oc3ccc(O)cc23)cc1	nt	-15.0%	-26.7%	?	nt	-5.7%
CCc1ccc(/C=C/c2c([N+](=O)[O-])c(=O)n(C)c(=O)n2C)cc1	nt	?	15.8µM*	-97.9*	nt	-1.1%
CC(C)NC(=O)CSc1nc2ccccc2c(=O)n1Cc1ccc(C(=O)NC(C)C)cc1	22.1%[46.1 µM]	nt	-11.7%	2.5	nt	nt
Cc1cc(N2CCN(C)CC2)nc2ccc(NC(=O)Nc3ccc(Cl)cc3)cc12	8.3%[46.1 µM]	nt	2.2%	10.9	nt	nt
CCN(CC)S(=O)(=O)c1ccc(/C=C/C(=O)Nc2ccc(F)c(F)c2F)cc1	?	1.41µM*	?	-64.1*	?	10.5%
CCOC(=O)N1CCC(NC(=S)Nc2ccc3nc(N4CCN(C)CC4)cc(C)c3c2)CC1	21.6%	10µM*	8.7%	-31.3	?	1.9%
COc1ccc(Cl)cc1NC(=O)c1ccc2nc(Cc3ccccc3)oc2c1	-0.9%[46.1 µM]	nt	-19.6%	-32.6	nt	nt
Cc1cc(Nc2cccc(O)c2)c2ccccc2n1	nt	nt	nt	nt	nt	-6.1%
CCOc1ccc(CCNC(=O)CCCc2nnc3n(CC)c(=O)c4sccc4n23)cc1OCC	1.6%[46.1 µM]	nt	-9.1%	-7.0	-22.7%[46.1 µM]	nt
COc1ccc(NC(=O)c2cc(-c3cc(F)ccc3OC)n[nH]2)cc1OC	nt	nt	-3.7%	-21.0	nt	nt
COc1ccc(OC)c(-c2cc(Cl)c3c(c2)CC(CNC(=O)[C@@H]2CCCN2C(C)=O)O3)c1 (stereo partly drawn)	nt	nt	-2.7%	nt	nt	nt
O=C(Nc1cccc(-c2cccc(Cl)c2)c1)C1CCN(Cc2ccccn2)CC1	10µM*	10µM*	-20.0%	-74.3*	?	0.0%
Cn1c(CNc2ccc(Cl)cc2)nc2ccccc21	?	20µM*	-3.1%	296.2	-18.0%	-4.9%
COc1ccc(-c2cc(C3CCN(Cc4ccc([N+](=O)[O-])cc4)CC3)[nH]n2)cc1	1.5%	?	?	?	?	3.4%
Cn1cnnc1Sc1ccc(CN2CCOc3ccc(C4=Cc5ccccc5CC4)cc3C2)o1	nt	nt	20.2%	nt	nt	nt
COc1cccc(C2C(C(=O)/C=C/c3ccco3)=C(O)C(=O)N2CCN2CCOCC2)c1 (stereo not drawn)	18.9%[46.1 µM]	-3.1%	-4.5%	-0.4	10.7%[46.1 µM]	-0.5%
Cc1cc(N2CCN(c3ccc(F)cc3)CC2)nc(-c2ccccc2)n1	-19.6%	10µM*	-24.5%	?	-0.5%	-67.3%
COc1ccc(NC(=O)CCn2c(=S)[nH]c3ccccc3c2=O)cc1	-22.0%[46.1 µM]	-9.3%	-5.7%	-61.0*	?	?
Nc1c(C(=O)NCCc2ccccc2)nnn1CC(=O)Nc1ccc(Cl)cc1	?	nt	0.6%	-28.7	nt	nt
COc1ccc(C2C(C(=O)/C=C/c3ccco3)=C(O)C(=O)N2CCN2CCOCC2)cc1 (stereo not drawn)	2.1%	11.2µM*	-0.7%	11.2	?	10.4%
CC(=O)NCCC(=O)Nc1sc2c(c1-c1nc3ccccc3[nH]1)CCCC2	-16.8%	11.2µM*	10.7%	-16.0	-6.0%	2.7%
O=C1/C(=C/c2ccccc2)SC(=S)N1CC(=O)N1CCCCC1c1cccnc1 (stereo not drawn)	nt	?	?	-90.1*	nt	-54.8%
NC(c1csc(NC(=O)Nc2cccc(Cl)c2)n1)c1ccccc1Cl (stereo not drawn)	nt	nt	-13.1%	-75.8*	nt	nt
CCc1c(-c2ccccc2OC)ncn1Cc1cccc(-c2ccccc2)c1	nt	nt	0.0%	-98.5*	nt	nt
SMILES	Lassa entry inh	HCV inhibitor	FMDV inh	HCMV inh	Marburg entry inh	SARS PLP yeast
CC1(C)CCC2=C(O1)c1ccccc1C(=O)C2=O	nt	nt	?	nt	12.6µM*	nt
COc1ccc(-c2coc3c(O)c(OC)ccc3c2=O)cc1	nt	nt	-3.0%	nt	nt	nt
Cc1nc2ccccc2c(=O)n1/N=C/c1ccc2ccccc2c1O	nt	-26.3%	?	-82.4*	nt	4.4%
Cc1ccc(S(=O)(=O)c2ncccc2[N+](=O)[O-])cc1	nt	?	20µM*	-101.5*	nt	-8.6%
COc1ccc(/C=C\c2onc(C)c2S(=O)(=O)N2CCC(C(=O)Nc3ccc(C)cc3C)CC2)cc1	11.4%[46.1 µM]	nt	-27.7%	-23.9	0.9%[46.1 µM]	nt
CC(=O)c1cccc(CN2CCCC(C(=O)c3ccc4c(c3)OCO4)C2)c1 (stereo not drawn)	6.6%[46.1 µM]	-2.0%	-17.0%	?	?	0.5%
O=C1/C(=C\c2ccccc2)SC(=S)N1CCC(=O)N1CCCCC1CCO (stereo not drawn)	nt	21.8%	-0.5%	-86.2*	nt	-4.1%
NCCn1cc(-c2cc(Cl)c(N)c(Cl)c2)ncc1=O	nt	nt	nt	11.6	nt	nt
Cc1ccc(N(C)S(=O)(=O)c2nnc(NC(=O)C3CCCCC3)s2)cc1	?	nt	-9.0%	15.3	nt	nt
CCCNC(=O)c1nnsc1S(=O)c1ccc(Cl)cc1 (stereo not drawn)	?	?	35.5µM*	-101.5*	?	-31.4%
Cc1cccc(-n2ccnc2SCC(=O)Nc2nnc(C)s2)c1	nt	?	-12.0%	-1.4	nt	6.1%
O=C(c1nnnn1-c1ccc(Br)cc1)C1CC1	nt	nt	nt	-25.8	nt	nt
Cc1ccc2nc(C)cc(Nc3ccc([N+](=O)[O-])cc3)c2c1	?	3.55µM*	-10.3%	?	?	-2.1%
CCc1ccc(C(=O)/C=C/c2ccc([N+](=O)[O-])o2)cc1	?	-6.3%	35.5µM*	29.5	?	-34.5%
Cn1c2ccccc2c(=O)c2ccc(C#CC3(N)CCCCC3)cc21	nt	11.2µM*	6.0%	36.9	nt	13.3%
COc1ccc2c(c1)[C@@H](NC(C)=O)[C@H](C)[C@@H](c1ccccc1)N2C(=O)Nc1ccc(C(F)(F)F)cc1	nt	nt	nt	-26.6	nt	nt
Cc1cc(N2CCN(C)CC2)nc(-c2ccccc2O)n1	nt	?	0.0%	-32.4	nt	0.3%
CCOc1ccc(S(=O)(=O)NCCC(=O)N2CC=C(c3ccccc3)CC2)cc1	nt	22.4µM*	?	?	nt	-2.1%
CCOc1ccc(/C=C/c2nc(C#N)c(NCCc3ccccc3)o2)cc1	-6.2%[46.1 µM]	nt	0.0%	-3.3	?	nt
COc1cccc(NC(=O)c2ccc(N3C(=O)C4CC=C(C)CC4C3=O)cc2)c1 (stereo not drawn)	nt	?	?	-63.8*	nt	0.1%
CCn1c2ccccc2c2cc(NC(=O)COC(=O)c3ccc(O)cc3)ccc21	?	?	-13.8%	-12.1	?	-5.1%
CCOc1ccc2ncc3c(-c4ccccc4)nn(CC(=O)Nc4cccc(F)c4)c3c2c1	30.4%[46.1 µM]	nt	-8.0%	0.0	nt	nt
COc1cc(Nc2cc3c(cn2)nc(-c2ccco2)n3C)cc(OC)c1OC	nt	nt	nt	10.6	nt	nt
O=S(=O)(c1ccc(-c2csc(=Nc3ccc(OC(F)(F)Cl)cc3)n2CCCO)cc1)N1CCCC1	?	nt	?	-100.4*	?	nt
O=C(Nc1ccc(N2CCOCC2)cc1)c1cc2ccccc2o1	-0.8%	?	-15.3%	8.2	?	-5.1%

Compound activity (PubChem BioAssay)
